Drawing on PubChem BioAssay (NCI), this text covers growth for eleven compounds.

Among the test systems are NCI-H23 lung; NCI-H226 lung; NCI-H322M lung; HOP-62 NSCLC; NCI-H460 lung; HOP-92 NSCLC; A549/ATCC NSCLC; 786-0 renal; COLO 205 colon; NCI-H522 lung.
Common to all, as to assay: NCI-60 one-dose screen, 48 h (100 = growth as untreated, 0 = no growth, -100 = all killed)
Details in all cases: 10 µM unless noted

Each structure is given as a SMILES string. The panel holds about 83,000 compounds, 20% with a hit somewhere; the sample as a whole holds those more often.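 Single-concentration screen, 48 h exposure, 96-well plates. Endpoint: percent growth. Below 10 = active.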 Values without a mark were called inactive. Calls of active or inactive are those of the source.

In the case of `COc1ccc2nc(-c3cc(-c4cc(OC)c(OC)c(OC)c4)n[nH]3)[nH]c2c1`, the growth with NCI-H23 lung is 7.44% (active); in the test on NCI-H226 lung, -48.9% (active); in the test with NCI-H322M lung it was 31.1%; with HOP-62 NSCLC, -1.25% (active); with NCI-H460 lung it was 25.2%; with HOP-92 NSCLC it was 22%. Also, the growth in the test with A549/ATCC NSCLC was 6.33% (active); in the test with 786-0 renal, 59.5%; in the test with COLO 205 colon it was -20% (active).

Turning to `O=C(NC1=CC(=O)c2ccccc2C1=O)c1ccccc1`, the growth with NCI-H23 lung is 18.7%; with NCI-H226 lung it was 37.3%; in the test on NCI-H322M lung, 57.9%; in the test with HOP-62 NSCLC it was 49.7%; with NCI-H460 lung it was 10.2%; with HOP-92 NSCLC it was -84.1% (active). Moreover, the growth with A549/ATCC NSCLC is 23.8%; in the test with 786-0 renal it was 39.9%; with COLO 205 colon, 48%.

Consider `COC(=O)c1cc(=O)nc(N/N=C/c2ccc(C)cc2)s1`, for which the growth in the test with NCI-H23 lung was 107%; in the test with NCI-H226 lung, 98.5%; in the test with NCI-H322M lung it was 108%; in the test on HOP-62 NSCLC, 98.6%; with NCI-H460 lung, 106%; in the test with HOP-92 NSCLC, 66.4%. Also, the growth in the test on A549/ATCC NSCLC is 101%; in the test on 786-0 renal, 103%; in the test with COLO 205 colon it was 114%.

Regarding `O=C1C(=O)N(CCCCn2cc(-c3ccccc3)nn2)c2ccccc21`, the growth in the test on NCI-H23 lung is 101%; with NCI-H226 lung, 106%; in the test with NCI-H322M lung, 103%; in the test with HOP-62 NSCLC it was 106%; in the test on NCI-H460 lung it was 99.9%; in the test on HOP-92 NSCLC, 101%. Further, the growth was 100% in the test with NCI-H522 lung, 108% in the test on A549/ATCC NSCLC, 102% in the test with 786-0 renal and 112% in the test with COLO 205 colon.

In the case of `O=C(N/N=C/c1ccccc1SSc1ccccc1/C=N/NC(=O)c1ccccc1)c1ccccc1`, the growth was 33.5% in the test with NCI-H23 lung; 44.8% in the test on NCI-H226 lung; 46.5% in the test with NCI-H322M lung; 20.2% with HOP-62 NSCLC; 10% (active) with NCI-H460 lung; 59.6% with HOP-92 NSCLC. Besides, the growth in the test with A549/ATCC NSCLC is 49.6%; with 786-0 renal, 23.6%; in the test with COLO 205 colon it was 6.05% (active).

For `CC1(C)c2ccccc2C(=O)C1(Br)Cc1ccccc1` (stereo unspecified), the growth was 74.1% with NCI-H23 lung; 94.1% with NCI-H226 lung; 95.5% in the test on NCI-H322M lung; 95% in the test with HOP-62 NSCLC; 96.8% in the test with NCI-H460 lung; 83% in the test with HOP-92 NSCLC. The growth with A549/ATCC NSCLC is 94.6%; with 786-0 renal, 81.7%; in the test on COLO 205 colon, 97.9%.

On to `Nc1ncnc2nc(Br)[nH]c12`, for which the growth with NCI-H23 lung was 92.7%; in the test with NCI-H226 lung it was 85.9%; in the test with NCI-H322M lung it was 108%; with HOP-62 NSCLC, 98%; with NCI-H460 lung it was 106%; in the test with HOP-92 NSCLC, 94.7%. Also, the growth was 85.9% with NCI-H522 lung, 77.1% in the test on A549/ATCC NSCLC, 95.1% in the test with 786-0 renal and 103% in the test with COLO 205 colon.

As to `CC(C)=CCC/C(C)=C/CC/C(C)=C/CSC[C@H](NC(=O)CCCCCN1CCN(C)CC1)C(=O)NC1CCCCCC1`, the growth is 58.1% in the test with NCI-H23 lung; 82.1% in the test with NCI-H226 lung; 88.7% in the test on NCI-H322M lung; 91.7% with HOP-62 NSCLC; 2.84% (active) in the test on NCI-H460 lung; 32.6% in the test with HOP-92 NSCLC. Further, the growth in the test with A549/ATCC NSCLC was 64.2%; in the test on 786-0 renal, 75.9%.

For the compound `Cn1cc(-c2csc(-c3cn(CCCN4CCCCC4)c4ccc(F)cc34)n2)c2cccnc21`, the growth in the test on NCI-H23 lung was 89.2%; with NCI-H226 lung, 91.6%; in the test with NCI-H322M lung, 86.8%; in the test on HOP-62 NSCLC, 99.3%; in the test with NCI-H460 lung, 96.1%; in the test with HOP-92 NSCLC, 49%. Also, the growth in the test on NCI-H522 lung was 103%; in the test on A549/ATCC NSCLC, 92.2%; with 786-0 renal it was 40.3%; in the test on COLO 205 colon, 98.9%.

Turning to `CC(=O)O[C@@H]1CCN2C(=O)N(C)c3ccccc3[C@@H]2C1`, the growth in the test on NCI-H23 lung was 98.7%; in the test with NCI-H226 lung it was 109%; in the test with NCI-H322M lung it was 108%; with HOP-62 NSCLC, 104%; in the test with NCI-H460 lung, 104%; in the test with HOP-92 NSCLC, 111%. For the same compound, the growth in the test with A549/ATCC NSCLC is 95%; in the test on 786-0 renal it was 101%; in the test with COLO 205 colon it was 114%.

Turning to `NCCNc1nc(-c2ccccc2)nc2nc(-c3ccccc3)oc12`, the growth in the test on NCI-H23 lung was 90.6%; in the test with NCI-H226 lung, 86.1%; in the test with NCI-H322M lung, 104%; in the test on HOP-62 NSCLC it was 85.6%; with NCI-H460 lung, 98.4%; in the test on HOP-92 NSCLC, 55.1%. Besides, the growth in the test with A549/ATCC NSCLC was 93.6%; in the test on 786-0 renal, 81%; in the test on COLO 205 colon, 87.4%.
